Compound activity deposited in PubChem by several laboratories.
Compounds with a hit are over-represented: about 1.4% of the library has one in this group of screens.
Casp6 inh: caspase-6 (human) enzyme inhibition. P55212. purified caspase-6, Z-VEID-R110 cleavage fluorescence. inhibition, % at 12.5 µM. 0.53% of 350,000 active;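 active = mean inhibition across replicates at least about 35%, with every replicate also reaching that limit, limit read from the data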;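 note: 0% = median of neutral control wells and 100% = no fluorescence left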
LEDGF integ inh: blocks HIV-1 LEDGF/p75-dependent DNA integration; TR-FRET IN-LEDGF/p75 DNA integration, Eu/Cy5; inhibition, % at 3.7 µM; 0.64% of 370,000 active;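 active = inhibition above the screen-wide mean plus 3 SD, cut at about 13% in these data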;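 note: signal is the Cy5 over europium emission ratio at 671 and 618 nm; 0% = plate median of compound wells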
UHRF1 binding: UHRF1 methyl-DNA binding inhibition; UHRF1 binding to methylated oligo, TR-FRET; AID 687016; Q96T88; 0.75% of 370,000 active; inhibition, % at 4.4 µM; in the data active = inhibition above about 21%;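 note: UHRF1 SRA domain binding a hemimethylated CpG hairpin DNA probe; 0% = median of test compound wells and 100% = reference inhibitor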
MBD2 inh: inhibitors of human MBD2 binding to methylated oligonucleotide; Q9UBB5; TR-FRET; inhibition, % at 4.4 µM; 0.31% of 370,000 active; in the data active = inhibition above about 13%
IN multimer up: counter-screen for LEDGF/p75 integration inhibitors: HIV-1 integrase multimerization activators; shares compounds with LEDGF integ inh; TR-FRET HIV-1 integrase multimerization, biochemical; activation, % at 7.7 µM; 17% of 2,000 active; AID 1053131; in the data active = activation above about 8.9%
TRFRET interf: counter-screen for LEDGF/p75 integration inhibitors: TR-FRET optical interference; 2,000 tested, under 10 active; shares compounds with LEDGF integ inh; inhibition, % at 7.7 µM; TR-FRET optical interference counterscreen, HIV-1 IN multimerization;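 active = inhibition above the mean over all tested compounds plus 3 SD, which no compound reached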;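 note: 0% = integrase with antibodies and DMSO and 100% = antibodies without integrase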
IN-LEDGF confirm: confirmation of HIV-1 LEDGF/p75-dependent integration inhibitors | shares compounds with LEDGF integ inh | TR-FRET LEDGF/p75-dependent HIV-1 integration, biochemical | AID 1053136 | inhibition, % at 3.7 µM | 36% of 2,000 active; in the data active = inhibition above about 14%
Starred values were filed as active, the others as inactive; · = not tested or not shown.

SMILES	Casp6 inh	LEDGF integ inh	UHRF1 binding	MBD2 inh	IN multimer up	TRFRET interf	IN-LEDGF confirm
O=P(O)(O)COc1ccccc1P(=O)(c1ccccc1)c1ccccc1	·	19.0*	-0.3	-2.6	-2.5	12.6	0.1
Oc1ccc(/C=N/N2CCCCC2)c(O)c1O	38.6*	28.2*	12.1	-2.4	4.6	-16.4	24.7*
CCOC(=O)C1=C(C)NC(=O)CC1c1cc2c(cc1[N+](=O)[O-])OCO2 (configuration not stated)	10.9	22.1*	1.3	-3.1	1.5	-7.5	2.2
N#Cc1cc2c(=O)n3ccccc3nc2n(Cc2ccco2)c1=NC(=O)c1ccco1	7.4	30.1*	22.0*	3.9	-0.3	1.7	5.1
CC(C)Cc1nc(SCC(=O)Nc2nnc(CC(C)C)s2)n[nH]1	-2.0	13.9*	3.3	2.3	-1.1	5.4	2.8
O=C(NC(Cc1ccccc1)C(=O)O)/C(=C/c1ccc(Cl)cc1)NC(=O)c1ccccc1 (configuration not stated)	-1.3	20.3*	-1.7	1.7	1.6	-8.1	15.2*
CC(=O)c1cccc(Nc2nc(-c3ccccc3)nc3ccccc23)c1	-0.2	-5.8	1.0	0.0	·	·	·
COC1=C(Nc2ccc(OC)cc2)C(=O)c2ccccc2C1=O	·	18.0*	-7.8	-3.4	6.9	-24.7	-2.0
COC(=O)C1CN(Cc2cn(Cc3ccc(C)cc3)nn2)CCS(=O)(=O)N1Cc1ccccc1 (configuration not stated)	·	3.6	11.2	5.0	·	·	·
Cc1ccc(-c2ccc(=O)n(CC(=O)NCCCN3CCCCC3C)n2)cc1 (configuration not stated)	·	24.2*	0.7	2.2	0.1	-0.6	-2.4
C[C@](N)(Cc1ccc(O)c(O)c1)C(=O)O	87.1*	60.0*	40.1*	12.2	7.1	-35.8	-4.4
Cc1ccc(NC(=O)C2CCCN2C(=O)NC2CCCCC2)cc1F (configuration not stated)	2.8	0.5	0.8	5.7	·	·	·
CCC(=O)N1[C@@H]2c3ccc(-c4ccccc4)c(=O)n3C[C@H]1[C@H](CO)[C@H]2C(=O)N1CCN(C)CC1	1.8	·	·	·	·	·	·
O=C1CC(c2ccco2)CC(O)=C1C=NCCO (configuration not stated)	·	9.7	-0.3	2.0	·	·	·
C[C@@H]1CN([C@H](C)CO)C(=O)CCCn2nncc2CO[C@@H]1CN(C)C(=O)Nc1ccc(C(F)(F)F)cc1	2.9	·	·	·	·	·	·
CN1CCN(CCCCOc2ccc(Br)cc2)CC1	-4.1	1.0	3.5	10.7	·	·	·
O=C1Nc2ccc3sc4ccccc4c3c2C1=O	2.6	-0.9	-4.7	-2.4	·	·	·
Cc1c(C(=O)N2CCCCC2)c(S(=O)(=O)N2CCN(c3ccccc3F)CC2)c(C)n1C	0.5	2.8	-1.9	3.0	·	·	·
NC(c1csc(Nc2ccccn2)n1)C1CCCCC1 (configuration not stated)	-1.8	13.8*	-0.9	0.4	-0.2	1.0	3.2
CC(=C/C(=O)O)/C=C/c1ccc(Cl)o1	·	13.4*	32.4*	7.9	5.4	-27.3	54.2*
C[C@H](CO)N1C[C@H](C)[C@H](CN(C)Cc2ccc3c(c2)OCO3)OCCCC[C@H](C)Oc2ccc(NC(=O)NC3CCCCC3)cc2C1=O	-2.1	·	·	·	·	·	·
Clc1ccc2nc(-c3ccccc3)c(Cc3ccccc3)n2c1	2.7	27.2*	1.1	-4.6	-0.7	3.5	-3.1
COc1ccc(NS(=O)(=O)c2cccc(C(=O)NCC3(N4CCOCC4)CCCCC3)c2)cc1	-0.1	-3.3	3.3	5.3	·	·	·
O=C(C[C@@H]1CC[C@@H](NC(=O)Nc2cc(F)ccc2F)[C@@H](CO)O1)Nc1ccc(-c2ccccc2)cc1	1.2	·	·	·	·	·	·
Cc1cc(NC(=O)CCCS(=O)(=O)c2nc(-c3cccs3)cc(C(F)(F)F)n2)no1	1.8	18.5*	-0.1	-2.9	-0.9	4.8	2.0
SMILES	Casp6 inh	LEDGF integ inh	UHRF1 binding	MBD2 inh	IN multimer up	TRFRET interf	IN-LEDGF confirm
COc1ccc(/C=C2\C(=O)NC(=O)c3ccccc32)cc1OC	93.4*	29.5*	6.5	-8.1	16.3*	-62.1	65.5*
COC(=O)C[C@H]1C=C[C@@H](NS(=O)(=O)c2ccccc2F)[C@H](CO)O1	0.9	·	·	·	·	·	·
Cc1cc(/C=C\c2nc(O)c([N+](=O)[O-])c(=O)[nH]2)c(C)n1-c1ccccc1	61.1*	28.7*	15.1	3.2	2.8	-14.3	7.4
CN1[C@@H]2c3ccc(/C=C/c4ccccc4)c(=O)n3C[C@@H]2[C@@H](CO)[C@@H]1C(=O)NC1CCCC1	0.2	·	·	·	·	·	·
COc1ccc(N(CC(=O)Nc2cccc(N(C)S(C)(=O)=O)c2)S(=O)(=O)c2ccccc2)cc1Cl	-0.9	43.8*	-1.8	-4.0	2.3	-8.2	-2.8
COc1cccc(/C=N/Nc2nnc(C)n2N)c1O	10.1	47.6*	10.1	3.6	1.8	-9.0	-1.4
O=S(=O)(O)c1cc(O)c(N=Nc2ccc(O)cc2O)c2ccccc12	52.0*	32.5*	11.7	-7.2	95.1*	-338.5	40.4*
COc1cccc(SCc2noc(C(=O)NCc3ccccc3)c2C(=O)NCc2ccccc2)c1	-1.1	48.4*	3.4	2.8	-1.5	7.5	-5.4
CCOC(=O)c1c(C)oc2c1C(=O)c1ccccc1C2=O	7.9	1.3	3.1	-0.9	·	·	·
C[C@@H]1CCCCO[C@H](CN(C)C(=O)c2ccccc2)[C@H](C)CN([C@@H](C)CO)C(=O)c2cc(N(C)C)ccc2O1	2.0	·	·	·	·	·	·
CCN1C[C@@H]2[C@@H]3C(=O)N(C)C(=O)[C@@H]3[C@](CC)(C(=O)OC)N2C1=NCc1ccccc1	-1.8	64.9*	21.1*	10.4	-1.8	9.1	1.6
CC(C)NC(=O)Nc1ccc2c(c1)C(=O)N([C@H](C)CO)C[C@@H](C)[C@H](CN(C)S(=O)(=O)c1cccs1)OCCCC[C@@H](C)O2	0.6	·	·	·	·	·	·
COC1CCN(Cc2c(C(=O)N3C[C@@H](C)O[C@@H](C)C3)nc3ccc(Cl)cn23)CC1	-0.1	0.4	-0.6	-1.2	·	·	·
O=C(C1CCOCC1)N1CC(=O)N2[C@H](C1)[C@H](c1ccc(C#CCc3ccccc3)cc1)[C@@H]2CO	3.9	·	·	·	·	·	·
O=C(CCSc1ccccc1)Nc1nnc(-c2ccccc2)o1	-1.1	16.2*	-0.7	1.6	-3.2	16.0	1.5
C=CCON1C(=O)C(=O)N(OCC=C)[C@H]2CCCC[C@H]21	1.7	81.0*	2.4	1.9	5.1	-25.7	0.1
C[C@@H]1CN([C@@H](C)CO)C(=O)c2cc(NC(=O)Cc3ccccc3)ccc2O[C@H]1CN(C)Cc1ccncc1	-0.3	·	·	·	·	·	·
O=C1CC(c2ccco2)CC(O)=C1C=NCC1NCCc2ccccc21 (configuration not stated)	·	23.1*	-3.3	-6.6	4.1	-14.6	6.4
C#CCNC(=O)C[C@@H]1C[C@@]2(C(=O)OCC)CCCC=C2N(Cc2ccccc2)C1=O	-0.3	19.4*	-1.3	3.7	-2.3	11.6	-0.5
CC1CCN(S(=O)(=O)N2CCCC(C(=O)NCc3ccccc3Cl)C2)CC1 (configuration not stated)	5.3	-0.2	2.8	3.1	·	·	·
O=C(CSc1nnc(CNC(=O)c2cccc(C(F)(F)F)c2)o1)NC1CCCC1	0.6	44.5*	1.2	-6.5	-0.2	1.2	-1.4
